Laboratory results: PubChem BioAssay (EPA / NIEHS)
“And” between values parts separate entries of the source, which are not always exact repeats. Identical values can stand only once. A structure can be active in one record and inactive in another. The source made the active and inactive calls. Rule for the calls: active = hit-call score of the fitted dose curve at least 0.9, where 1 is the maximum; inactive = score below 0.9.

Assays:
[1] = APR_HepG2_CellLoss_72hr: Apredica 72-hour HepG2 Assay for Cell Loss (AID 2282915); conditions: high-content imaging
In short: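 HepG2 cells exposed 72 h to compound at 0.39–200 uM (10 concentrations, duplicate) in 0.5% DMSO. Fixed with 3.7% formaldehyde and Hoechst 33342-stained. Imaged at 20x; nuclear count gives cell number, fitted bidirectionally versus DMSO.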

[2] = APR_HepG2_P-H2AX_72hr: Apredica 72-hour HepG2 Assay for H2AX Phosphorylation (AID 2282916); conditions: imaging, actives raise or lower the signal;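 note: phospho-histone H2A.x immunostain intensity per cell marking DNA damage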
In short: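 Phospho-histone H2A.x immunofluorescence, multiplexed with Hoechst and c-Jun, quantified by high-content imaging. Compounds applied to HepG2 for 72 h across ten concentrations (0.39–200 uM, 0.5% DMSO), in duplicate; DMSO baseline.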

[3] = APR_HepG2_MitoMembPot_72hr: Apredica 72-hour HepG2 Assay for Mitochondrial Membrane Potential (AID 2282917); conditions: imaging, actives raise or lower the signal
In short: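 HepG2 cells dosed 72 hr with compound at 0.39–200 uM in duplicate, 0.5% v/v DMSO final. Mitochondria stained with 250 nM MitoTracker Red CMXRos for 30 min before formaldehyde fixation, imaged by high-content fluorescence; bidirectional fit versus DMSO.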

[4] = APR_HepG2_MitoticArrest_72hr: Apredica 72-hour HepG2 Assay for Mitotic Arrest (AID 2282918); conditions: high-content imaging, actives raise or lower the signal
In short: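 HepG2 cells were exposed for 72 hr to compound at 0.39–200 uM (10 concentrations, duplicate) in 0.5% v/v DMSO, fixed in 3.7% formaldehyde, immunostained for phospho-histone H3 with Hoechst 33342 and imaged by high-content fluorescence; bidirectional fits versus DMSO.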

[5] = APR_HepG2_MicrotubuleCSK_72hr: Apredica 72-hour HepG2 Assay for Microtubule CSK Stabilty (AID 2282919); conditions: HepG2 microtubule cytoskeleton, high-content imaging, actives raise or lower the signal
In short: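 HepG2, 72 hr cmpd exposure, 0.39–200 uM (10 pts, duplicate), 0.5% DMSO. 3.7% formaldehyde fix, 0.5% Triton perm, anti-alpha-tubulin/Cy5 plus Hoechst. HCS fluorescence intensity; bidirectional fit vs DMSO baseline; taxol as positive control.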

[6] = APR_HepG2_P-H2AX_24hr: Apredica 24-hour HepG2 Assay for H2AX Phosphorylation (AID 2282920); conditions: high-content imaging, actives raise or lower the signal
In short: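 HepG2 human liver cells were exposed for 24 hr to compounds at 0.39–200 uM in duplicate, with 0.5% v/v DMSO final. Fixed cells were immunostained for phospho-histone H2A.x plus Hoechst 33342, imaged by HCS fluorescence, and fitted bidirectionally against DMSO.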

[7] = APR_HepG2_StressKinase_72hr: Apredica 72-hour HepG2 Assay for Stress Kinase (AID 2282921); conditions: HepG2 stress kinase (phospho-c-Jun) imaging, actives raise or lower the signal
In short: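 Stress kinase signal is phospho-c-Jun immunofluorescence (1:500 primary, Cy3 secondary) in fixed, permeabilized human HepG2 cells imaged at 20x. Exposure lasted 72 hr over ten concentrations from 0.39 to 200 uM, 0.5% DMSO, in duplicate. Bidirectional fit versus DMSO.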

[8] = APR_HepG2_StressKinase_24hr: Apredica 24-hour HepG2 Assay for Stress Kinase (AID 2282922); conditions: HepG2 stress kinase (phospho-c-Jun) imaging, actives raise or lower the signal
In short: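 Read-out: phospho-c-Jun immunofluorescence (Cy3 secondary) quantified by high-content imaging at 20x, nuclei defined by Hoechst 33342. Human HepG2 liver cells dosed 24 hr, 0.39–200 uM, DMSO 0.5% v/v; gain or loss of signal fitted relative to DMSO.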

[9] = APR_HepG2_p53Act_72hr: Apredica 72-hour HepG2 Assay for p53 Activation (AID 2282923); conditions: high-content imaging, actives raise or lower the signal;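 note: average cellular p53 protein immunofluorescence intensity in HepG2 cells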
In short: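 After 72 h with compound (ten points, 0.39 to 200 uM, final DMSO 0.5% v/v), fixed HepG2 cells were labelled with sheep anti-p53 and Hoechst 33342 and imaged; gain or loss versus DMSO scored.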

[10] = APR_HepG2_MitoMass_72hr: Apredica 72-hour HepG2 Assay for Mitochondrial Mass (AID 2282924); conditions: high-content imaging, actives raise or lower the signal;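 note: MitoTracker Red CMXRos stain intensity per cell imaged as mitochondrial mass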
In short: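 Read-out: MitoTracker Red fluorescence intensity from automated imaging (20x, six fields per well) in human HepG2 liver cells. Dosing ran 72 hr, 0.39–200 uM, 0.5% DMSO; bidirectional curve fitting versus DMSO baseline.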

[11] = APR_HepG2_NuclearSize_72hr: Apredica 72-hour HepG2 Assay for Nuclear Size (AID 2282925); conditions: high-content imaging, actives raise or lower the signal
In short: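 Read-out: nuclear diameter from Hoechst 33342 images (ArrayScan, 20x, six fields/well), via cell-cycle image analysis. HepG2 were dosed 0.39–200 uM for 72 hr in 0.5% DMSO. Bidirectional fit relative to DMSO.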

[12] = ATG_CRE_CIS: Attagene CIS-FACTORIAL HepG2 Assay for human cAMP Responsive Element (CRE) binding protein 3 (AID 2282926); conditions: HepG2 CRE cis-reporter, Attagene multiplexed mRNA; actives raise or lower the signal
In short: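 Capillary electrophoresis of 6-FAM-labelled, HpaI-digested PCR products quantified reporter transcripts. These came from HepG2 transiently transfected with cis-element reporters and exposed to test chemicals for 24 hours, with DMSO defining baseline activity.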

[13] = target: CCAAT/enhancer-binding protein beta (Homo sapiens) (UniProt P17676); assay: ATG_C_EBP_CIS: Attagene CIS-FACTORIAL HepG2 Assay for human CCAAT/Enhancer Binding Protein (C/EBP) beta (AID 2282927); conditions: HepG2 Attagene cis-factorial transcription factor reporter; actives raise or lower the signal
Chain of CCAAT/enhancer-binding protein beta (Homo sapiens) (P17676 whole entry, looked up): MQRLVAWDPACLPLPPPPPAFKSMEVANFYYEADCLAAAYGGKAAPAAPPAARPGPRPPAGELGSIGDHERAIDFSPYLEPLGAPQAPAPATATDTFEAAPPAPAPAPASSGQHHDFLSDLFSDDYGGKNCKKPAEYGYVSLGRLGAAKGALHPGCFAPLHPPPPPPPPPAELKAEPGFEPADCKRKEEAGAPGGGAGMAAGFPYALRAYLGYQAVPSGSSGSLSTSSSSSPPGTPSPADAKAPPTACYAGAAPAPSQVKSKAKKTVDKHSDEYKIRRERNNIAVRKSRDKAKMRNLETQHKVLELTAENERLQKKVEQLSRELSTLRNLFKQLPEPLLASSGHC
In short: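 Transiently transfected HepG2 (MRTU library, endogenous TF-driven promoters); 24 h dosing; total RNA → oligo(dT) RT → PCR → 6-FAM primer extension → HpaI digest → CE; fit bidirectionally vs DMSO.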

[14] = ATG_CMV_CIS: Attagene CIS-FACTORIAL HepG2 Assay for human CMV (Internal Marker) (AID 2282928); conditions: HepG2 CMV promoter reporter, transcription factor profiling; actives raise or lower the signal;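 note: endpoint acts as a background internal control marker rather than a target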
In short: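 Readout: fluorescent reporter cDNA fragments separated by capillary electrophoresis after RT-PCR and HpaI cut. Cells: HepG2 carrying transfected cis-promoter reporter constructs, dosed 24 h. Endpoint serves as background internal-marker control, fit bidirectionally versus DMSO.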

[15] = ATG_DR4_LXR_CIS: Attagene CIS-FACTORIAL HepG2 Assay for human Liver X Receptor (LXR), DR4 submotif (AID 2282929); conditions: HepG2 Attagene DR4 cis-reporter, mRNA transcription; actives raise or lower the signal
In short: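 The endpoint is DR4-element-driven reporter transcripts after 24 h chemical exposure of transfected HepG2 cells. These were measured via RT-PCR and capillary electrophoresis, and gain or loss of signal was fitted relative to DMSO controls.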

[16] = target: Aryl hydrocarbon receptor (Homo sapiens) (UniProt P35869); assay: ATG_Ahr_CIS: Attagene CIS-FACTORIAL HepG2 Assay for human Aryl Hydrocarbon Receptor (Ahr) (AID 2282930); conditions: HepG2 AhR cis-factorial reporter transcription; actives raise or lower the signal
Chain of Aryl hydrocarbon receptor (Homo sapiens) (P35869 whole entry, looked up): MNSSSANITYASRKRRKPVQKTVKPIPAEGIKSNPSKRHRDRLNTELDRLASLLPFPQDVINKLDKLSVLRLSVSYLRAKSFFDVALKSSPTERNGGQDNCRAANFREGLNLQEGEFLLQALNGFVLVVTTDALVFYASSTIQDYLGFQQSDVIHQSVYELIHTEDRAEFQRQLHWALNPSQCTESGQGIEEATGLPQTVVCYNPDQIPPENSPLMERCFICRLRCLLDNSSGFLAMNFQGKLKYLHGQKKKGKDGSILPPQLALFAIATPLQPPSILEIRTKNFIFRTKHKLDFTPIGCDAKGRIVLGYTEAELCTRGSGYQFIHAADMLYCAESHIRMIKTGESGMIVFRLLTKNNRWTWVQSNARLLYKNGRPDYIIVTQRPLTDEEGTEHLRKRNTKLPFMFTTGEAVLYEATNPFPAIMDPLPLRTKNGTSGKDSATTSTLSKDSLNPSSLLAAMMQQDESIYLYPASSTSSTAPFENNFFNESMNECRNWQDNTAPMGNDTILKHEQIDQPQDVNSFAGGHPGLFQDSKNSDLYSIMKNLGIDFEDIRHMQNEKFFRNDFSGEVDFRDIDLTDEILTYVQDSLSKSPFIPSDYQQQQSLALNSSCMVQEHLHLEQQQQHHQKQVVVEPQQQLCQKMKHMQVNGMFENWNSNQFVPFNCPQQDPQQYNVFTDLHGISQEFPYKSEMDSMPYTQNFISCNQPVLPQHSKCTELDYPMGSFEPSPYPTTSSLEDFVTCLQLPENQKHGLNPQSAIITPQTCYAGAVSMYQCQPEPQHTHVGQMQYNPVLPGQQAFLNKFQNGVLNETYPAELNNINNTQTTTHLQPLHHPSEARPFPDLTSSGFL
In short: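 Read-out: reporter mRNA quantified by RT-PCR with fluorescent primer extension and capillary electrophoresis. Human HepG2 liver cells carried transfected cis-promoter reporter units and were exposed to chemical for 24 h; gain or loss fitted relative to DMSO.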

[17] = ATG_AP_1_CIS: Attagene CIS-FACTORIAL HepG2 Assay for human Activator Protein 1 (AP-1) (AID 2282931); conditions: HepG2 Attagene cis-factorial AP-1 reporter mRNA; actives raise or lower the signal
In short: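 Readout is reporter transcript level from endogenous transcription factor activity, quantified by RT-PCR with fluorescent primer extension and capillary electrophoresis. Transiently transfected HepG2 cells, 24 h exposure. Curves fitted both directions versus DMSO.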

[18] = ATG_AP_2_CIS: Attagene CIS-FACTORIAL HepG2 Assay for human Activator Protein 2 (AP-2) (AID 2282932); conditions: HepG2 AP-2 cis-reporter, Attagene transcription factor profiling; actives raise or lower the signal
In short: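 Liver-derived HepG2 line, cis-reporter system measuring endogenous factors; 24 h dosing; reporter mRNA detected by fluorescent RT-PCR and capillary electrophoresis.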

[19] = ATG_BRE_CIS: Attagene CIS-FACTORIAL HepG2 Assay for human Bone Morphogenetic Protein (BMP) Response Element (BRE) (AID 2282933); conditions: HepG2 BMP response element reporter, Attagene transcription factor profiling; actives raise or lower the signal
In short: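 Endogenous transcription factor activity at a BMP response element was monitored in transfected HepG2 cells 24 h after dosing. Fluorescent RT-PCR products were resolved by capillary electrophoresis, and activity was fitted in both directions versus DMSO.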

[20] = target: Retinoic acid receptor alpha (Homo sapiens) (UniProt P10276); assay: ATG_DR5_RAR_CIS: Attagene CIS-FACTORIAL HepG2 Assay for human Retinoic Acid Receptor Alpha (RARE), DR5 submotif (AID 2282934); conditions: HepG2 Attagene cis-factorial RARE DR5 reporter, mRNA; actives raise or lower the signal;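 for AC50: reporter responds to endogenous RAR alpha beta and gamma in HepG2 not RARA alone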
Chain of Retinoic acid receptor alpha (Homo sapiens) (P10276 whole entry, looked up): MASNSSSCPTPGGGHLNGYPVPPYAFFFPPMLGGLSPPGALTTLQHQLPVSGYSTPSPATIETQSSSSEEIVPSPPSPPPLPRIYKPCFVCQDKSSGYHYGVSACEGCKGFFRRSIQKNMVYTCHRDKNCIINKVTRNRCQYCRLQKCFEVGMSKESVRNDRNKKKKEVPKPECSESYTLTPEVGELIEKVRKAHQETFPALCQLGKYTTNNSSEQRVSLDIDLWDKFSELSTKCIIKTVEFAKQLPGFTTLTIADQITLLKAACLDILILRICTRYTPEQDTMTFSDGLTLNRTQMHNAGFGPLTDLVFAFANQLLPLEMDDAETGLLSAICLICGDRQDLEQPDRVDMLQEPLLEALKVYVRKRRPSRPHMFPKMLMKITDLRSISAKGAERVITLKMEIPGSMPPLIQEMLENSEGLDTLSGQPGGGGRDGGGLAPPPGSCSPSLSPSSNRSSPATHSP
In short: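 Read-out: DR5-driven reporter transcript measured by RT-PCR, 6-FAM primer extension, HpaI digest and capillary electrophoresis. Human HepG2 liver cells carry transiently transfected cis-element reporter constructs; dosing lasts 24 h. Gain or loss of signal fitted against DMSO baseline.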

Measured: AC50

CN1CSC(=S)N(C)C1
active: [1] 21.9 µM | [2] 4.12 µM | [5] 66.4 µM | [6] 21.8 µM | [8] 26.3 µM | [10] 57.2 µM | [12] 50 µM | [19] 15.4 µM
inactive: all other assays above

CC(C)(C)C(O)C(Oc1ccc(Cl)cc1)n1cncn1 (stereo not given)
active: [1] 90.5 µM and 96.3 µM and 36.1 µM | [3] 37.4 µM | [10] 98 µM | [12] 5.81 µM | [13] 7.06 µM | [17] 10.4 µM | [19] 7.92 µM | [20] 4.35 µM and 4.55 µM and 7.16 µM
inactive: [1] | [2] | [3] | [4] | [5] | [6] | [7] | [8] | [9] | [10] | [11] | [12] | [13] | [14] | [15] | [16] | [17] | [18] | [19] | [20]

CCCN(CCOc1c(Cl)cc(Cl)cc1Cl)C(=O)n1ccnc1
inactive: [2] | [3] | [4] | [6] | [7] | [8] | [9] | [10] | [11] | [12] | [13] | [14] | [15] | [17] | [18] | [19] | [20]
active: [1] 30.8 µM | [5] 165 µM | [14] 11.1 µM | [17] 14 µM | [19] 15.1 µM | [20] 3.01 µM

O=C(O)C(F)(F)C(F)(F)C(F)(F)C(F)(F)C(F)(F)C(F)(F)C(F)(F)F
inactive: [1] | [2] | [4] | [5] | [6] | [7] | [8] | [9] | [10] | [11] | [12] | [13] | [14] | [15] | [16] | [17] | [18] | [19]
active: [1] 108 µM | [3] 116 µM and 111 µM | [15] 11.5 µM | [17] 150 µM

COC(=O)c1ccccc1S(=O)(=O)NC(=O)Nc1nc(C)nc(OC)n1
inactive: [1] | [2] | [3] | [4] | [5] | [6] | [7] | [8] | [9] | [10] | [11] | [12] | [13] | [14] | [15] | [16] | [17] | [18] | [19] | [20]
active: [17] 63.1 µM | [19] 27.1 µM

O=C(Nc1ccccc1)Nc1cnns1
active: [1] 90.8 µM | [2] 93.6 µM | [4] 91.6 µM | [5] 78 µM | [14] 50 µM | [15] 82.7 µM | [17] 50 µM | [19] 50 µM
inactive: all other assays above

CCN(CC)C(=O)SCc1ccc(Cl)cc1
active: [13] 8.69 µM | [19] 50 µM
inactive: all other assays above

[2H]C1([2H])[n+]2ccccc2-c2cccc[n+]2C1([2H])[2H]
active: [1] 35.1 µM | [4] 94.5 µM | [5] 143 µM | [14] 13.5 µM | [15] 79.9 µM | [17] 38.9 µM
inactive: all other assays above

CCOc1nc(NC)nc(NC(=O)NS(=O)(=O)c2ccccc2C(=O)OC)n1
inactive: all assays above

COc1nn(CSP(=S)(OC)OC)c(=O)s1
inactive: all assays above
